# Screening results from PubChem BioAssay.
# SMN2 splice up: enhancers of SMN2 splice variant expression. 2.8% of 210,000 active. HEK293 SMN2-luciferase splicing reporter, luminescence, 30-36 h. Potency, µM (titrated, usually from 46.1 µM), for the others: at the top dose activity change, positive = activation, usual class: activators; further: % of control where 0% means no effect; nearly all actives have a fitted effect of over 55% in size
#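 HEK293 cells carry an SMN2 minigene-luciferase reporter in which exon 7 inclusion puts luciferase in frame. Cells were seeded at 2000 cells/well, attached for 10-12 hours, then exposed to compounds for 30-36 hours at 37C before ONE-Glo luminescence.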
# NPC1 prom act: activators of NPC1 promoter. Huh7 NPC1 promoter luciferase reporter, 24 h. Potency, µM (titrated, usually from 9.22 µM), without a hit: top-dose activation, most hits filed as activators. 2.4% of 320,000 active. AID 485313; further: % of control where 0% means no effect; nearly all actives have a fitted effect of over 60% in size
#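 Luminescence from an NPC1 promoter-driven luciferase reporter in stably transfected Huh7 cells was measured after 24 h compound treatment at 37 °C, followed by 10 min ambient incubation with luciferase detection reagent.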
# ELG1 genotoxic: inducers of genotoxicity in HEK293T ELG1-luciferase cells; AID 504466; HEK293T ELG1-luciferase reporter, luminescence, 16 h; Potency, µM (series often up to 46 µM), without a hit: top-dose activity change, positive = activation, most hits filed as activators; 1.3% of 330,000 active; further: % of control where 0% means no effect; nearly all actives have a fitted effect of over 60% in size
#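 HEK293T cells expressing luciferase-tagged ELG1 were exposed to compound or DMSO vehicle for 16 hr at 37 °C and 5% CO2. Luciferase activity was then measured with ONE-Glo after 30 min at room temperature.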
# FLuc modulator: counter-screen for miR-21 project: firefly luciferase inhibitors or activators; 6.9% of 360,000 active; P08659; purified FLuc, Km substrates, luminescence inhibition; Potency, µM (series often up to 57.5 µM), for inactives: top-dose activity change, negative = inhibition, actives largely listed as inhibitors;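 further: plate controls were vehicle for no effect and reference inhibitor for full effect; nearly all actives have a fitted effect of over 55% in size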
# Target sequence (P08659 whole entry, looked up): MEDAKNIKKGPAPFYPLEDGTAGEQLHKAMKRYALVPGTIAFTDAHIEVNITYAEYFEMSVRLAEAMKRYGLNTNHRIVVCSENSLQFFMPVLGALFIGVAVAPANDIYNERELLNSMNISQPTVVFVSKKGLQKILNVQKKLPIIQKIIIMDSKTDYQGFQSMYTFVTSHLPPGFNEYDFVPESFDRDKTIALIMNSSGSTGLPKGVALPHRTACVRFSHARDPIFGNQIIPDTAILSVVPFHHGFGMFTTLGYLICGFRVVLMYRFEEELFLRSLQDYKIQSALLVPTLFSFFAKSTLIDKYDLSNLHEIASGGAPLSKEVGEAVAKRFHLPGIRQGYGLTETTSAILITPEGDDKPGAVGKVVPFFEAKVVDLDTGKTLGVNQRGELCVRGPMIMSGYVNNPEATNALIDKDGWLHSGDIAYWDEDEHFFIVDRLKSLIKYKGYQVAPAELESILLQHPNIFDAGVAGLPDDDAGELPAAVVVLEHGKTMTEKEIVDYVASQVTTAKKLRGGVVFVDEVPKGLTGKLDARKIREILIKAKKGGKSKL
#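 Purified P. pyralis luciferase, 10 nM final, with Km-level 10 uM D-luciferin and 10 uM ATP in 50 mM Tris acetate pH 7.5, 10 mM Mg acetate, 0.01% Tween-20, 0.05% BSA; 6-point qHTS titration about 60 µM downward; luminescence read.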
# Rab9 prom act: activators of Rab9 promoter. 2.8% of 320,000 active. Huh7 Rab9 promoter-luciferase reporter, luminescence, 24 h. Potency, µM (top dose mostly 9.22 µM), inactives show at the highest dose activation, negative = inhibition, usual class: activators; further: % of control where 0% means no effect; nearly all actives have a fitted effect of over 60% in size
#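 Promoter activation is measured as luciferase luminescence in Huh7 cells stably transfected with a Rab9 promoter–luciferase construct, following 24 h compound exposure at 37 °C and 10 min reagent incubation at ambient temperature.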
# Active calls of the source: *; ? = inconclusive; / = no result given; ! = a repeat was not active; [ ] = remark or other dose. Rows were chosen to be rich in hits. Some 7.4% of all compounds tested hit in one or more screens of this group. The call rests on the fitted dose curve; in most records, active means well fitted curve in the direction sought with a large enough effect; inconclusive means small, poorly fitted or top-dose-only effect, or another doubt; inactive means no such curve, though single readings can be large; an effect the other way counts as inactive or inconclusive. Potency means the concentration at half of the fitted maximal effect.
SMILES,SMN2 splice up,NPC1 prom act,ELG1 genotoxic,FLuc modulator,Rab9 prom act
O=Nc1c(-c2c(O)[nH]c3cc(Br)ccc23)[nH]c2ccccc12,16µM*,2.9µM*,?,9.5µM*,3.7µM*
O=[N+]([O-])c1cc(-c2nc(-c3ccccc3)no2)ccc1NCCc1ccccc1,/,/,/,4%,/
CCOC(=O)/C(C#N)=C/c1ccc(-c2ccc(C)cc2)o1,10%,/,/,3.8µM*,/
Cc1oc2c(cc(NS(=O)(=O)c3ccc(Cl)cc3)c3ccccc32)c1C(=O)OCc1ccccc1,11%,/,/,-19%,/
COc1ccc(Cn2c(C(C)C)nc3sc4ccccc4c(=O)c3c2=O)cc1,/,-3%,-5%,5%,-9%
CCOC(=O)c1sc2ncn(CC(=O)Nc3ccc(C)cc3Br)c(=O)c2c1C,2%,/,/,-9%,/
O=C(Nc1ccc(Cl)cc1)c1cnn2c1NC(c1ccccc1)=CC2c1ccccc1 (stereo not drawn),/,/,/,1%,/
COc1cc(O)oc1C=Nc1ccc(Oc2ccccc2)cc1,-23%,?,16%,15µM*,?
CCOC(=O)c1ccc2[nH]c(C)cc(=O)c2c1,-15%,-2%,4%,-2%,2%
O=C(Nc1ccc(F)cc1F)c1cc2nc3c(c(C(F)(F)F)n2n1)CCCC3,17%,1.1µM*,?,0.6µM*,0.56µM*
CCOc1ccc(CNC(=O)c2cccc(NC(=O)C3=C(C)OCCS3)c2)cc1,/,4%,-5%,?,17%
CCOc1ccc2nc(SCC(=O)Nc3cc(C)on3)c(C)cc2c1,/,-6%,1%,4%,3%
COc1cccc2cc(C(=O)NCCc3c(C)[nH]c4ccc(Br)cc34)c(=O)oc12,2%,/,/,-6%,/
CCn1nnc2cc(C(=O)Nc3ccc(OC)cc3)ccc21,/,/,/,-4%,/
CN1CCN(CC(=O)Nc2nc(-c3ccccc3)cs2)CC1,-2%,-4%,2%,-18%,-2%
COc1cccc(NC(=O)c2ccc(NC(=O)C(C)C)cc2)c1,/,?,?,11µM*,?
COc1cccc(C(=O)NCc2cn3ccsc3n2)c1,24%,0%,12%,-29%,-7%
Cc1ccc2nc(-c3ccc(NC(=O)c4ccco4)cc3)[nH]c2c1,7.9µM*,1.6µM*,2.1µM*,3µM*,3.5µM*
C/C(=N/NC(=O)c1ccco1)c1cccnc1,28%,-1%,-8%,-2%,0%
COc1cc(-c2nnc(SCC(=O)Nc3ccc(F)c(Cl)c3)o2)cc(OC)c1OC,/,/,/,-1%,/
COc1ccc(O)c(-c2cc(-c3cccs3)[nH]n2)c1,?,12%,7%,21µM*,?
COc1ccccc1NC(=O)Nc1nc(CC(=O)Nc2ccc(N(C)C)cc2)cs1,/,0%,?,21µM*,-2%
Clc1ccc(-c2noc(CCCc3ccccc3)n2)cc1,5%,6%,?,27µM*,8%
O=S1(=O)N=C(Nc2nc3c(s2)CCCC3)c2ccccc21,4µM*,2.5µM*,?,0.85µM*,1.4µM*
CCOc1ccc(Nc2nc(N)nc(CSC(=S)N3CCOCC3)n2)cc1,/,2.8µM*,5%,?,29%
SMILES,SMN2 splice up,NPC1 prom act,ELG1 genotoxic,FLuc modulator,Rab9 prom act
COc1ccccc1N1CCN(S(=O)(=O)c2c(C)nc3sc(C)c(C)n3c2=O)CC1,/,/,/,6%,/
CC(=O)Nc1ccc(N=Cc2c(O)c3ccccc3oc2=O)cc1,/,-4%,0%,?,-4%
Cc1ccccc1N(C)S(=O)(=O)c1nnc(NC(=O)c2ccccc2F)s1,/,-4%,-4%,6µM*,1%
COc1cccc(OC)c1C(=O)Nc1cccc(-c2ccc(N3CCOCC3)nn2)c1,/,?,0%,1.5µM*,1.8µM*
Cc1ccc(OCc2nc(-c3ccccc3)no2)cc1,/,?,?,7.6µM*,4µM*
Cn1cccc1CNC(=O)Nc1ccc(Cl)cc1,?,?,?,13µM*,3.5µM*
O=c1sc(N2CCN(c3ccccc3F)CC2)nc2ccsc12,13µM*,1.4µM*,7.3µM*,2.7µM*,0.79µM*
CC1CCC(NC(=O)c2ccc3c(c2)N(Cc2ccccc2F)C(=O)c2ccccc2S3=O)CC1 (stereo not drawn),25%,/,/,-1%,/
CCCCN=C1NN=C(c2cccc([N+](=O)[O-])c2)CS1,30%,18%,?,?,11%
O=C(Nc1cccc2ccccc12)c1ccccc1,-2%[9.22 µM],?,?,13µM*,3.5µM*
O=C1c2ccccc2S(=O)(=O)N1Cc1nnc(-c2ccccc2Br)o1,-6%,8%,3%,21µM*,1%
O=C(CC1CCCC1)Nc1ccc2c(c1)CCC2,?,2.5µM*,?,13µM*,3.5µM*
COc1cccc(NC(=O)COC(=O)c2c(F)cccc2F)c1,14%,-2%,2%,11µM*,-3%
O=C(O)COCC(=O)Nc1ccc2c(c1)oc1ccccc12,/,-2%,1%,17µM*,0%
Cc1c(C)n(Cc2ccccc2)c2ccc(C(=O)NCCc3ccccc3Cl)cc12,/,/,/,-15%,/
C/C(=N/NC(=O)c1ccoc1C)c1cccc(NC(=O)C(F)(F)F)c1,18%,15%,?,?,28%
COc1cccc(OCc2cc(C(=O)N(C)C3CCOCC3)no2)c1,/,-1%,0%,2%,13%
Cc1cccc(Oc2ccc3c(c2)Oc2ccccc2NC3=O)c1,-18%,/,/,5%,/
COc1ccc(S(=O)(=O)N/N=C(/C)c2ccncc2)cc1,/,-2%,-1%,6%,5%
Cc1ccc(Nc2cc(C)c3ccc(O)cc3n2)cc1C,/,3%,13%,17µM*,1%
Cc1cccc2cc3c(N)c(C#N)sc3nc12,-6%,-1%,1%,?,-3%
COc1ccccc1CN1CCC2(CCNCC2)CC1,-16%,/,/,/,/
O=C(COc1ccccc1)Nc1nnc(S(=O)(=O)Nc2ccccc2)s1,/,-8%,4%,1.5µM*!,0%
O=C(CSc1ncc(S(=O)(=O)c2ccc(Br)cc2)c(=O)[nH]1)NCc1ccc(Cl)cc1,5%,/,/,8.5µM*,/
CC(C)c1nc(SCC(=O)Nc2ccc(C(=O)O)cc2)c2c3c(sc2n1)CCCC3,/,-2%,9%,27µM*,-1%
SMILES,SMN2 splice up,NPC1 prom act,ELG1 genotoxic,FLuc modulator,Rab9 prom act
CCC1CN(C(=O)N2CCC(C(=O)NCCc3cc(OC)ccc3OC)CC2)c2ccccc2O1 (stereo not drawn),/,/,/,-10%,/
CCOC(=O)Cc1csc(NC(=O)c2cc3c(s2)CCCC3)n1,-2%,1.4µM*,?,1.3µM*,0.56µM*
CCOC(=O)c1sc(NC(=O)c2ccccc2OCC)nc1C,-26%,?,-1%,-20%,?
O=C(NC1CC(=O)N(c2ccc(F)cc2)C1)C1CCCC1 (stereo not drawn),/,/,/,-5%,/
Cc1ccsc1C1NC(=O)c2c(sc3c2CCCC3)N1 (stereo not drawn),16µM*,?,?,17µM*,?
O=C(Cc1ccccc1F)Nc1nc2ccccc2[nH]1,18%,11%,10%,-17%,22%
CN(C)c1nc(Nc2ccccc2)nc(N(C)C)n1,-11%,4%,-6%,-12%,8%
COc1ccc(Br)cc1C(=O)Nc1cccc(NC(=O)c2ccco2)c1,/,1%,-20%,24µM*,-6%
C/C(=N\NC(=O)c1ccccc1)c1cccc(Br)c1,?,?,?,13µM*,2.5µM*
O=C(NN=C1C2CC3CC(C2)CC1C3)c1ccncc1,-8%,1%,2%,5%,5%
